Assay in all cases: Peg3 promoter luciferase inhibitors, potency, dose response, cell-based, HeLa, CREF/GAPDH counter-screen panel (AID 624167)
Background: The purpose of a counterscreen is to sort out artefacts and off-target activity.

For experiment [1], the target named is PEG-3 (UniProt Q6IN02). Conditions: CREF/GAPDH counter-screens; HeLa PEG-Prom luciferase reporter, overnight, run 1, dose range 1, at 100 µM (top of the series) unless noted.
The target of experiment [2] is PEG-3 (UniProt Q6IN02). Conditions: CREF/GAPDH counter-screens; HeLa PEG-Prom luciferase reporter, overnight, run 2, dose range 1, at 100 µM (top of the series) unless noted.
For experiment [3], the system named is Rat fibroblasts (CREF). Conditions: CREF/GAPDH counter-screens; run 1, dose range 1, at 100 µM (top of the series).
Experiment [4] deals with Rat fibroblasts (CREF). Conditions: CREF/GAPDH counter-screens; run 2, dose range 1, at 100 µM (top of the series).

Broadly, the inhibition is the relative decrease from the control value, in per cent.

Sequence of PEG-3 (Q6IN02 whole entry, looked up): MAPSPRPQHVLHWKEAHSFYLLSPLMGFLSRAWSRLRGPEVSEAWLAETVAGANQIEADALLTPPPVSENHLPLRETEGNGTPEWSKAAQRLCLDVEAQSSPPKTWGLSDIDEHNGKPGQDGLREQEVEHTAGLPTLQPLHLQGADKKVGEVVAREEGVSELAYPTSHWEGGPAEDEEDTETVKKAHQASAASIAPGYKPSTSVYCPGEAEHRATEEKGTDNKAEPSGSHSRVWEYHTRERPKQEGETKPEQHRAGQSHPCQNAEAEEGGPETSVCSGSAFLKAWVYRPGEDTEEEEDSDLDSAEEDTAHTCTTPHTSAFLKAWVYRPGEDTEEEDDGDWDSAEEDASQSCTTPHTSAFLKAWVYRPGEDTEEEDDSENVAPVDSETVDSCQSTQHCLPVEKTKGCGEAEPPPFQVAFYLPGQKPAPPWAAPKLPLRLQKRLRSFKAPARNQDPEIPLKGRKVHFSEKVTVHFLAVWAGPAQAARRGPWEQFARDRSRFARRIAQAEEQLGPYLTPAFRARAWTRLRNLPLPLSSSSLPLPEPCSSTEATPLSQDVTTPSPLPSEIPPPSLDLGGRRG

Consider `CCOc1ccc(Nc2c3ccccc3nc3ccccc23)cc1`, for which the inhibition turned out to be 97.9% with PEG-3 [1] and 101% with PEG-3 [2].

As to `CNCC[C@@H](Oc1ccc(C(F)(F)F)cc1)c1ccccc1`, the inhibition was 98.7% with PEG-3 [1] and 100% with PEG-3 [2].

As to `COc1cccc(/C=N/NC(=O)c2c(-c3ccccc3)noc2C)c1O`, the figures for the inhibition with PEG-3 [1] and with PEG-3 [2] were 33.5% and 54.6%, respectively.

For the compound `CN(C)S(=O)(=O)c1cccc(NC(=O)CSc2nc3c(cc2C#N)C(=O)CC(C)(C)C3)c1`, the inhibition with PEG-3 [1] was 63.2%; in the experiment with PEG-3 [2], 60.6%.

With `O=S(=O)(c1cccs1)N1CCN(c2ccnc3cc(Cl)ccc23)CC1`, the inhibition is 83.3% with PEG-3 [1] and 90.7% in the experiment with PEG-3 [2].

In the case of `Cc1ccc2sc(N(CCCN(C)C)C(=O)c3ccc(S(=O)(=O)N(C)C4CCCCC4)cc3)nc2c1C`, the inhibition with PEG-3 [1] and in the experiment with PEG-3 [2] was 102% each time.

For the compound `O=C(NC(=O)c1ccccc1)Nc1ccccn1`, the inhibition with PEG-3 [1] came to 98.8%; with PEG-3 [2], 94%; with Rat fibroblasts (CREF) [3], 95.3%; in the experiment with Rat fibroblasts (CREF) [4], 96.8%.

As for `COc1ccc(-c2oc3ccc(-c4cc(OC)c(OC)c(OC)c4)cc3c2C#Cc2ccccn2)cc1`, the inhibition came to 26.8% with PEG-3 [1] and 53.3% with PEG-3 [2].

As for `CN(C)CCNC(=O)c1sc2nc(-c3ccccc3)cc(C(F)(F)F)c2c1N`, the inhibition with PEG-3 [1] and with PEG-3 [2] was 102% throughout.

With `O=C(/C=C\Nc1ccc2c(c1)OCO2)c1ccccn1`, the inhibition in the experiment with PEG-3 [1] was 102%; with PEG-3 [2], 95.1%; with Rat fibroblasts (CREF) [3] it was 98.9%; in the experiment on Rat fibroblasts (CREF) [4], 97.2%.

Take `COC(=O)CSC1=NS(=O)(=O)c2ccccc21`: the results for the inhibition with PEG-3 [1] and with PEG-3 [2] were 66.3% and 98%, respectively.

Consider `O=C1N[C@@H](c2ccccc2)COC(=O)[C@@H](Cc2ccc(F)cc2)CC/C=C/C[C@H]1CC(=O)N(CCO)Cc1ccccc1`, for which the values for the inhibition in the experiment with PEG-3 [1] and with PEG-3 [2] were 95.6% and 97.4%, respectively.

`CCOc1ccc(NC(=O)Nc2cccc(C(=O)O)c2)cc1`: the inhibition was 98% with PEG-3 [1], 94.6% with PEG-3 [2], 91.9% in the experiment on Rat fibroblasts (CREF) [3] and 94.1% with Rat fibroblasts (CREF) [4].

In the case of `Cc1ccc2nc(C)cc(Nc3ccc([N+](=O)[O-])cc3)c2c1`, the inhibition with PEG-3 [1] worked out at 102%; with PEG-3 [2], 101%; in the experiment with Rat fibroblasts (CREF) [3] it was 98.1%; in the experiment on Rat fibroblasts (CREF) [4], 98.9%.

As to `C/C(=N\NC(=O)c1cc(C2CC2)nc2ccccc12)c1ccc(O)cc1O`, the inhibition in the experiment with PEG-3 [1] worked out at 59.9%; in the experiment with PEG-3 [2], 61.4%; in the experiment on Rat fibroblasts (CREF) [3], 31.4%; with Rat fibroblasts (CREF) [4], 65.1%.

In the case of `CCOC(=O)c1c(NC(=O)COc2ccccc2F)sc2c1CC(C)(C)NC2(C)C`, the inhibition in the experiment with PEG-3 [1] was determined as 89.1%; in the experiment with PEG-3 [2], 102%.

As to `COc1ccc(CCn2c(=N)c(C(=O)NC3CCCC3)cc3c(=O)n4cccc(C)c4nc32)cc1`, the values for the inhibition with PEG-3 [1] and with PEG-3 [2] were 44.4% and 47.1%, respectively.

Turning to `CC(=O)N1CCN(c2cc(-c3ccccc3)nc3cc(-c4cccc(Cl)c4)nn23)CC1`, the inhibition came to 101% in the experiment with PEG-3 [1] and 95.5% with PEG-3 [2].

As for `CC(C)CC1C(=O)N(Cc2cn(Cc3ccco3)nn2)CCS(=O)(=O)N1Cc1ccc(-c2ccc(F)cc2)cc1` (stereo not drawn), the inhibition with PEG-3 [1] came to 39%; with PEG-3 [2], 30.4%; in the experiment with Rat fibroblasts (CREF) [3], 96.8%; with Rat fibroblasts (CREF) [4], 100%.

In the case of `CN(C)CCCN1c2ccccc2Sc2ccc3ccccc3c21`, the inhibition in the experiment with PEG-3 [1] turned out to be 94.6%; in the experiment with PEG-3 [2], 98.6%.

In the case of `CCCCC(=O)NC(c1ccc(OC)cc1)c1ccc2cccnc2c1O` (stereo not drawn), the inhibition was determined as 73.4% in the experiment with PEG-3 [1], 80.2% with PEG-3 [2], 35.2% with Rat fibroblasts (CREF) [3] and 28.7% in the experiment with Rat fibroblasts (CREF) [4].

Consider `O=C(OCC(F)(F)F)c1cccc(COc2ccc3ccccc3c2)c1`, for which the inhibition was found to be 96.5% in the experiment with PEG-3 [1], 92.4% with PEG-3 [2], 86.6% in the experiment with Rat fibroblasts (CREF) [3] and 85.7% with Rat fibroblasts (CREF) [4].

On to `COc1ccc(-n2c(O)c(/C=N/Nc3nc(C)cc(C)n3)c3ccccc3c2=O)cc1OC`, for which the inhibition is 57.2% in the experiment with PEG-3 [1], 63.9% with PEG-3 [2], 80.4% with Rat fibroblasts (CREF) [3] and 68.5% with Rat fibroblasts (CREF) [4].

Consider `O=S(=O)(Nc1cccc2ncccc12)c1cccs1`, for which the inhibition in the experiment with PEG-3 [1] was found to be 94.5%; in the experiment with PEG-3 [2], 96.5%.

For the compound `CCOc1ccc(OCc2cccc(C(=O)O)c2)cc1`, the inhibition with PEG-3 [1] is 91.5%; with PEG-3 [2], 91.5%; in the experiment on Rat fibroblasts (CREF) [3], 96.6%; with Rat fibroblasts (CREF) [4], 97.5%.

For the compound `c1cc2c3c(cccc3c1)NC1(CCC3(CC1)Nc1cccc4cccc(c14)N3)N2`, the inhibition stood at 97.7% in the experiment with PEG-3 [1] and 102% in the experiment with PEG-3 [2].

For the compound `CN(C)CCNc1ncnc2c1ncn2[C@H]1CN(Cc2ccc(-c3ccccc3)cc2)C[C@@H](CO)O1`, the inhibition was determined as 100% with PEG-3 [1] and 101% in the experiment with PEG-3 [2].

On to `Cc1cc(N2CCN(C)CC2)ccc1NC(=O)c1c2c(nc3ccccc13)CCN(Cc1ccccc1)C2`, for which the inhibition amounted to 101% with PEG-3 [1], 98.9% with PEG-3 [2], 99.4% in the experiment on Rat fibroblasts (CREF) [3] and 99.8% in the experiment on Rat fibroblasts (CREF) [4].

As for `COc1cc(Nc2c3ccccc3nc3ccccc23)cc(OC)c1OC`, the inhibition in the experiment with PEG-3 [1] stood at 102%; with PEG-3 [2] it was 102%; with Rat fibroblasts (CREF) [3], 92.9%; in the experiment on Rat fibroblasts (CREF) [4], 72.1%.

With `COc1ccc(OC)c(-c2cc(C(=O)N3CCN(c4ncccn4)CC3)c3ccccc3n2)c1`, the inhibition turned out to be 54.9% with PEG-3 [1] and 59.3% with PEG-3 [2].

Turning to `O=C(Nc1ccccc1)c1nc[nH]c1C(=O)NCCCNC(=O)c1[nH]cnc1C(=O)Nc1ccccc1`, the inhibition with PEG-3 [1] is -24.6%; with PEG-3 [2], 96.8%.

`O=C(O)c1cccc(COc2ccc(CO)cc2Cl)c1`: the inhibition stood at 97.3% in the experiment with PEG-3 [1], 102% with PEG-3 [2], 91.5% in the experiment with Rat fibroblasts (CREF) [3] and 91.1% in the experiment on Rat fibroblasts (CREF) [4].

In the case of `O=C(Nc1cc(S(=O)(=O)N2CCOCC2)ccc1Cl)c1cc([N+](=O)[O-])ccc1Cl`, the inhibition was 98.9% with PEG-3 [1], 98.9% with PEG-3 [2], 85.8% with Rat fibroblasts (CREF) [3] and 98.1% with Rat fibroblasts (CREF) [4].

Turning to `CC(C)CC1C(=O)N(Cc2cn(CCC3OCCO3)nn2)CCS(=O)(=O)N1Cc1ccc(-c2ccc(F)cc2)cc1` (stereo not drawn), the inhibition in the experiment with PEG-3 [1] turned out to be 98.1%; with PEG-3 [2] it was 93.8%.

As to `CCCN1CCc2c(sc(NC(=O)c3ccc(S(=O)(=O)N4CCN(C(=O)OCC)CC4)cc3)c2C(N)=O)C1`, the values for the inhibition with PEG-3 [1] and with PEG-3 [2] were 78.5% and 85.4%, respectively.

`COc1ccccc1Nc1nc(-c2sc(NC(=O)c3ccco3)nc2C)cs1`: the inhibition in the experiment with PEG-3 [1] worked out at 38%; in the experiment with PEG-3 [2], 52.5%; in the experiment on Rat fibroblasts (CREF) [3], 35.4%; in the experiment with Rat fibroblasts (CREF) [4], 40.3%.

`COc1ccc(-c2nc3c(C(=O)NCCN(C)C)cccc3c3ccccc23)cc1`: the inhibition stood at 102% with PEG-3 [1] and 99.5% in the experiment with PEG-3 [2].

On to `CC1(C(=O)NCc2cccc3ccccc23)CCN1C(=O)Cc1ccc(-c2ccccc2)cc1` (stereo not drawn), for which the values for the inhibition with PEG-3 [1] and in the experiment with PEG-3 [2] were 52.6% and 43.6%, respectively.

On to `COc1ccc(Nc2oc(COc3ccccc3OC)nc2C#N)cc1`, for which the values for the inhibition in the experiment with PEG-3 [1] and with PEG-3 [2] were 69.9% and 88.5%, respectively.

Regarding `Cc1cc(Br)ccc1NC(=O)CN1C(=O)C2C3CC(c4ccccc4)C(C3)C2C1=O` (stereo not drawn), the inhibition is 99.9% with PEG-3 [1] and 92.1% in the experiment with PEG-3 [2].

For the compound `CCC1CCCCN1S(=O)(=O)c1ccc(C(=O)N(CCCN(C)C)c2nc3cc4c(cc3s2)OCO4)cc1` (stereo not drawn), the inhibition in the experiment with PEG-3 [1] came out at 101%; with PEG-3 [2], 96.1%.

As for `O=C(N/N=C/c1sc(N2CCOCC2)nc1-c1ccccc1)c1cccc(S(=O)(=O)N2CCCC2)c1`, the inhibition with PEG-3 [1] was 63.5%; in the experiment with PEG-3 [2] it was 53.5%; with Rat fibroblasts (CREF) [3] it was -19%; with Rat fibroblasts (CREF) [4], 87.5%.

For the compound `Cc1cc(Br)ccc1NC(=O)CNC(=O)Cn1ncc(Cl)c(Cl)c1=O`, the inhibition with PEG-3 [1] amounted to 99.8%; in the experiment with PEG-3 [2], 94.5%; in the experiment on Rat fibroblasts (CREF) [3] it was 48.9%; in the experiment with Rat fibroblasts (CREF) [4] it was 96.9%.

On to `CCCN1C=CC(=C2C(=O)c3ccccc3C2=O)C=C1`, for which the inhibition in the experiment with PEG-3 [1] came out at 102%; with PEG-3 [2], 98.2%; in the experiment with Rat fibroblasts (CREF) [3], 100%; with Rat fibroblasts (CREF) [4], 100%.

For the compound `CCN(CCO)c1ccc(N=Nc2cc(C)[nH]n2)cc1`, the inhibition with PEG-3 [1] stood at 95.5%; with PEG-3 [2], 98.9%; with Rat fibroblasts (CREF) [3], 99.4%; in the experiment with Rat fibroblasts (CREF) [4], 98.6%.
